Assay [1] can be described thus: qHTS profiling of the MIPE4 collection as inhibitors of Plasmodium falciparum (DD2) proliferation (AID 743345; call rule not given here). To be noted: P. falciparum Dd2 in erythrocytes, SYBR Green DNA, 72 h; at 28.5 µM (top of the series). Put shortly:
(§1)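 Erythrocytes infected with P. falciparum (0.3% parasitemia, 2.5% hematocrit) incubated with compounds 72 h at 37 C, 5% CO2. Lysis with saponin/Triton buffer containing SYBR Green I, overnight at room temperature in the dark; DNA fluorescence (485/535 nm) normalised to 0.29 uM artemisinin and DMSO.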
(qHTS replaces the single test concentration by a dilution series.)

Assay [2] is described as follows: qHTS profiling of the MIPE4 collection as inhibitors of Plasmodium falciparum (HB3) proliferation (AID 743347; call rule not given here;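 note: plate controls were DMSO vehicle wells for no effect and artemisinin wells for full effect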). To be noted: P. falciparum HB3 in erythrocytes, SYBR Green DNA, 72 h; at 28.5 µM (top of the series). In a few lines: as §1
Assay [3] can be described thus: qHTS Assay for Identifying Gametocytocidal Compounds (AID 743244).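 For max response: % is set by controls: 0 for no effect and ±100 for the full control effect; actives lower the fluorescent signal which means gametocytes are killed.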 Note: potency is the fitted concentration of half-maximal effect. To be noted: P. falciparum 3D7 stage III-V gametocytes, alamarBlue, 72 h; max response: stronger effect = lower value. In a few lines: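 P. falciparum 3D7 stage III–V gametocytes (20,000 cells/well) were exposed to compounds for 72 h at 37 °C, 5% CO2. AlamarBlue was then added for 24 h; decreased resorufin fluorescence (Ex 525/Em 598 nm) indicated loss of viability.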

The nature of assay [4]: qHTS assay for cell viability of HEK293 cells (AID 743288). For max response: % is set by controls: 0 for no effect and ±100 for the full control effect. Note: nearly all actives have a fitted effect of over 50% in size. Note: potency is the fitted concentration of half-maximal effect. To be noted: ATP luminescence (CellTiter-Glo), 18 h; max response: stronger effect = lower value. In a few lines: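 Environmental chemicals tested in qHTS format against parental HEK293 cells; 18 h treatment, 37 C; read-out ATP luminescence (CellTiter-Glo), 30 min RT development.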
Assay [5] can be described thus: qHTS assay for cell viability of the p53RE-bla HCT-116 cell line (AID 743292). Note: % is set by controls: 0 for no effect and ±100 for the full control effect; nearly all actives have a fitted effect of over 55% in size. Put shortly:
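Readout: CellTiter-Glo luminescence after 30 min RT. Treatment: compounds in DMSO, 16 h, 37 C. Cells: CellSensor p53RE-bla HCT-116, 4,000/well, preincubated 5 h.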

Where “and” joins values, the source holds several entries; their conditions need not be identical. Equal values may be shown once. Records with an inconclusive call do not appear. Calls of active or inactive are those of the source. Unless noted, calls come from the whole dose curve; as a rule, active = well fitted curve in the direction sought with a large enough effect; inconclusive = small, poorly fitted or top-dose-only effect, or another doubt; inactive = no such curve, though single readings can be large; an effect the other way counts as inactive or inconclusive.

In the case of `Cc1cc(C(C)(C)C)cc(C)c1CC1=NCCN1`, the parasite growth remaining, % of DMSO control (lower = more inhibition) in assay [1] turned out to be 38.8%. The molecule further displayed a growth, % of control in assay [2] of 84.3%.
`COP(=S)(OC)Oc1ccc(Sc2ccc(OP(=S)(OC)OC)cc2)cc1`: the results for the max response in assay [3] and in assay [4] were 1.05% (inactive) and -12.2% (inactive), respectively. In addition, the result in assay [5] was inactive.
`CCC(=O)OC1(c2ccccc2)CCN(C)CC1`: the max response in assay [3] is -1.1% (inactive).
On to `C[C@H]1C(=O)O[C@@H]2CCN3CC=C(COC(=O)[C@](C)(O)[C@]1(C)O)[C@H]23`, for which the max response in assay [4] was -3.57% (inactive). The molecule was classed as inactive in assay [5].
In the case of `O=C(CCl)c1ccc(Cl)cc1Cl`, the max response in assay [3] is 14.5% (inactive) and 7.69% (inactive). In addition, the Potency in assay [4] is 14.1 µM (active).
On to `CNC(=O)Oc1cccc2ccccc12`, for which, in assay [3], the Potency was 35.5 µM (active). Further, the max response in assay [4] is -4.95% (inactive) and -11.8% (inactive). Besides, the outcome in assay [5] was inactive.
As for `O=C(Nc1ccc(Cl)cc1)Nc1ccc(Cl)c(C(F)(F)F)c1`, the Potency in assay [3] was 12.6 µM (active).
For `COCC(=O)N(c1c(C)cccc1C)C(C)C(=O)OC` (stereo not given), the max response is -6.72% (inactive) in assay [3] and -7.89% (inactive) in assay [4]. Further, the molecule was classed as inactive in assay [5].
`COP(=O)(OC)OC=C(Cl)Cl`: the max response in assay [3] is -6.93% (inactive); in assay [4], -9.07% (inactive) [middle of 4 runs]. Moreover, the molecule was classed as inactive in assay [5].
Consider `Oc1c(Br)cc(Br)cc1Br`, for which the max response is -0.35% (inactive) in assay [3]; -15.1% (inactive) and -2.12% (inactive) in assay [4]. Also, the call in assay [5] was inactive.
`CCCS(=O)c1ccc2nc(NC(=O)OC)[nH]c2c1` (stereo not given): the parasite growth remaining, % of DMSO control (lower = more inhibition) in assay [1] is 99.7%. The molecule further showed a growth, % of control in assay [2] of 81.4%.
As to `CCCCCCCCC(=O)NCc1ccc(O)c(OC)c1`, the max response in assay [3] is -2.23% (inactive); in assay [4] it was -11.8% (inactive). Further, the outcome in assay [5] was inactive.
With `CN(C)C(=S)SSC(=S)N(C)C`, the Potency in assay [3] was 0.0662 µM (active); in assay [4] it was 44.7 µM (active). In assay [5], the molecule was classed as inactive.
For the molecule `O=C(NC(=O)c1c(F)cccc1F)Nc1cc(Cl)c(OC(F)(F)C(F)C(F)(F)F)cc1Cl` (stereo not given), the max response in assay [3] was 13.1% (inactive); in assay [4], -27.8% (inactive). In addition, in assay [5], the molecule was called inactive.
On to `CNC(C)Cc1ccc2c(c1)OCO2` (stereo not given), for which the max response in assay [3] was -4.91% (inactive).
`C=CCc1cc(OC)c(O)c(C(=O)NCCO)c1` showed a parasite growth remaining, % of DMSO control (lower = more inhibition) in assay [1] of 40.8%. For the same molecule, in assay [2], the growth, % of control turned out to be 100%.
As for `Cc1ccc(N=CN(C)C=Nc2ccc(C)cc2C)c(C)c1`, the figures for the max response in assay [3] and in assay [4] were 9.43% (inactive) and -16.1% (inactive), respectively. The molecule was called inactive in assay [5].
For `CCOP(=S)(OCC)O/N=C(\C#N)c1ccccc1`, in that order: -3.66% (inactive), -1.29% (inactive) and “inactive”.
On to `CCOC(=O)Nc1ccc(NCc2ccc(F)cc2)nc1N`, for which the Potency in assay [3] is 3.55 µM (active). In assay [1], this molecule came in with a parasite growth remaining, % of DMSO control (lower = more inhibition) of 90%. This molecule had a growth, % of control in assay [2] of 82.7%.
For the molecule `CCN(CC)CCOC(=O)C(C)(c1ccccc1)c1ccccc1`, the max response in assay [3] was 10.8% (inactive).
Same read-out and setting: to `C[N+]1(C)[C@@H]2CC[C@H]1CC(OC(=O)C(CO)c1ccccc1)C2` (stereo not given in full) belongs -7.22% (inactive) and -0.641% (inactive).
In the case of `C=CCOC(Cn1ccnc1)c1ccc(Cl)cc1Cl` (stereo not given), in assay [4], the max response was -18.6% (inactive) and -17% (inactive). Also, the molecule was classed as inactive in assay [5].

For the origin of these results see PubChem BioAssay (NCATS).
